Measurements taken from the supplement of paper PMC9262897, “Low-cost anti-mycobacterial drug discovery using engineered E. coli” (Nature Communications, 2022).
Counter-ions that a name gives are not always drawn. ± gives the standard deviation of the averaged measurements.

Assays:
Experiment in all cases: growth (OD600 after 10 h); higher = more growth (less inhibition)
[1] = tested on: E. coli TESEC Alr+ wild-type control; conditions: compound 0.1 mM; raw OD600 reference: median of DMSO wells 0.241, cell-free background 0.041
Experimental: (§1)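 TESEC Mtb Alr E. coli, or the Alr+ wild-type control, in 384-well plates with Prestwick library compounds at 0.1 mM and 1% DMSO, across arabinose induction levels of 1E3 to 1E7 nM. Growth is read as OD600 after 10 h at 37 °C in triplicate biological replicates.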

[2] = tested on: E. coli TESEC Mtb Asd; conditions: compound 0.1 mM
Experimental: (§2)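 TESEC E. coli strains in which the native enzyme is deleted and replaced by arabinose-inducible Mtb Asd, DapB, CysH or TrpD, each grown in its selective medium. Strains were screened against the Prestwick library at 0.1 mM and 1% DMSO in 384-well format at low and high arabinose induction. Growth is read as OD600 after 10 h in triplicate.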

[3] = tested on: E. coli TESEC Mtb DapB; conditions: compound 0.1 mM
Experimental: as §2

[4] = tested on: E. coli TESEC Alr+ wild-type control; conditions: compound 0.1 mM; raw OD600 reference: median of DMSO wells 0.49, cell-free background 0.052
Experimental: (§3)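 TESEC Mtb Alr E. coli (ΔaraC ΔtolC ΔentC Δalr ΔdadX, arabinose-inducible Mtb Alr) or the Alr+ wild-type control strain, grown in defined M9-fructose medium without D-alanine in 96-well plates with Prestwick library compounds at 0.1 mM and 1% DMSO. Low Alr induction is 0.1 µM arabinose and high induction is 10 mM arabinose.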

[5] = tested on: E. coli TESEC Mtb Alr; conditions: compound 0.1 mM
Experimental: as §3

[6] = tested on: E. coli TESEC Mtb Alr; conditions: compound 0.1 mM; remark: listed apart in the source
Experimental: as §1

[7] = arabinose induction (level): High, raw OD600 reference: median of DMSO wells 0.331, cell-free background 0.041
[8] = arabinose induction (level): Low, raw OD600 reference: median of DMSO wells 0.417, cell-free background 0.041
[9] = arabinose induction (level): High, raw OD600 reference: median of DMSO wells […], cell-free background 0.041
[10] = arabinose induction (level): Low, raw OD600 reference: median of DMSO wells 0.227, cell-free background 0.041
[11] = arabinose 100 nM, raw OD600 reference: median of DMSO wells 0.413, cell-free background 0.052
[12] = arabinose 10000000 nM, raw OD600 reference: median of DMSO wells […], cell-free background 0.052
[13] = arabinose 1000 nM, raw OD600 reference: median of DMSO wells 0.294, cell-free background 0.041
[14] = arabinose 10000 nM, raw OD600 reference: median of DMSO wells 0.264, cell-free background 0.041
[15] = arabinose 100000 nM, raw OD600 reference: median of DMSO wells 0.201, cell-free background 0.041
[16] = arabinose 1000000 nM, raw OD600 reference: median of DMSO wells 0.193, cell-free background 0.041
[17] = arabinose 10000000 nM, raw OD600 reference: median of DMSO wells 0.146, cell-free background 0.041

Row | SMILES | growth [1] | growth [2, 7] | growth [2, 8] | growth [3, 9] | growth [3, 10] | growth [4] | growth [5, 11] | growth [5, 12] | growth [6, 13] | growth [6, 14] | growth [6, 15] | growth [6, 16] | growth [6, 17]
1 | CCn1cc(C(=O)O)c(=O)c2cc3c(cc21)OCO3 [Oxolinic acid] | 0.0726 ± 0.0019 | 0.156 ± 0.011 | 0.149 ± 0.011 | 0.194 ± 0.0098 | 0.208 ± 0.054 | 0.0605 ± 0.0014 | 0.0698 ± 0.0013 | 0.0582 ± 0.0011 |  |  |  |  | 
2 | C[C@]12CC[C@@H]3c4ccc(OC(=O)N(CCCl)CCCl)cc4CC[C@H]3[C@@H]1CC[C@@H]2O [Estramustine] | 0.248 ± 0.0012 | 0.207 ± 0.025 | 0.189 ± 0.049 |  |  |  | 0.396 ± 0.014 | 0.31 ± 0.0085 | 0.306 ± 0.011 | 0.284 ± 0.01 | 0.212 ± 0.011 | 0.147 ± 0.009 | 0.1686 ± 0.00066
3 | CCC1(c2cccc(O)c2)CCCCN(C)C1 (stereo not drawn) [Meptazinol hydrochloride] | 0.2565 ± 0.0013 | 0.176 ± 0.04 | 0.41 ± 0.095 |  |  |  | 0.411 ± 0.014 | 0.323 ± 0.023 | 0.3214 ± 0.0014 | 0.3 ± 0.0084 | 0.192 ± 0.015 | 0.203 ± 0.018 | 0.139 ± 0.0077
4 | COc1ccc(C(=O)N2CCCC2=O)cc1 [Aniracetam] | 0.25 ± 0.0051 | 0.235 ± 0.057 | 0.309 ± 0.058 |  |  |  | 0.405 ± 0.011 | 0.343 ± 0.012 | 0.3088 ± 0.0018 | 0.246 ± 0.01 | 0.236 ± 0.021 | 0.172 ± 0.0084 | 0.167 ± 0.0026
5 | COc1cc2c(cc1OC)C(C)NCC2 (stereo not drawn) | 0.236 ± 0.0037 | 0.337 ± 0.049 | 0.349 ± 0.082 |  |  | 0.453 ± 0.034 | 0.408 ± 0.011 | 0.323 ± 0.025 |  |  |  |  | 
6 | CN[C@@H]1C[C@@H](c2ccc(Cl)c(Cl)c2)c2ccccc21 [Indatraline hydrochloride] | 0.0397 ± 0.00076 | 0.0513 ± 0.0011 | 0.0522 ± 0.0001 |  |  | 0.0509 ± 0.0003 | 0.24 ± 0.15 | 0.0505 ± 0.00096 |  |  |  |  | 
7 | COc1ccc2c(c1)[C@]13CCCC[C@@H]1[C@H](C2)N(C)CC3 [Dextromethorphan hydrobromide monohydrate] | 0.1976 ± 0.0013 | 0.168 ± 0.015 | 0.29 ± 0.045 |  |  |  | 0.42 ± 0.006 | 0.355 ± 0.015 | 0.25 ± 0.005 | 0.255 ± 0.0068 | 0.2 ± 0.027 | 0.154 ± 0.0044 | 0.142 ± 0.002
8 | N[C@@H]1C[C@H]1c1ccccc1 [Tranylcypromine hydrochloride] | 0.241 ± 0.013 | 0.354 ± 0.034 | 0.388 ± 0.012 |  |  |  | 0.411 ± 0.011 | 0.371 ± 0.024 | 0.285 ± 0.018 | 0.28 ± 0.0083 | 0.203 ± 0.02 | 0.19 ± 0.0048 | 0.141 ± 0.0022
9 | O=P1(N(CCCl)CCCl)NCCCO1 (stereo not drawn) [Cyclophosphamide] | 0.2382 ± 0.0022 | 0.341 ± 0.066 | 0.446 ± 0.014 |  |  |  | 0.4139 ± 0.003 | 0.314 ± 0.012 | 0.271 ± 0.011 | 0.276 ± 0.0047 | 0.18 ± 0.021 | 0.204 ± 0.022 | 0.137 ± 0.0039
10 | CC(C)c1c(CN(C)C(C)Cc2ccccc2)n(C)n(-c2ccccc2)c1=O (stereo not drawn) [Famprofazone] | 0.219 ± 0.0093 | 0.425 ± 0.02 | 0.486 ± 0.087 |  |  | 0.443 ± 0.019 | 0.406 ± 0.0053 | 0.269 ± 0.0074 |  |  |  |  | 
11 | CCC1(CC)C(=O)C=CNC1=O [Pyrithyldione] | 0.223 ± 0.0058 | 0.398 ± 0.047 | 0.438 ± 0.018 |  |  |  | 0.389 ± 0.009 | 0.398 ± 0.025 | 0.295 ± 0.026 | 0.289 ± 0.0059 | 0.207 ± 0.017 | 0.2322 ± 0.0018 | 0.152 ± 0.0058
12 | CN1CCN(C(=O)OC2c3nccnc3C(=O)N2c2ccc(Cl)cn2)CC1 (stereo not drawn) [Zopiclone] | 0.222 ± 0.0047 | 0.291 ± 0.062 | 0.358 ± 0.056 |  |  |  | 0.417 ± 0.009 | 0.357 ± 0.01 | 0.284 ± 0.0071 | 0.246 ± 0.0053 | 0.183 ± 0.011 | 0.18 ± 0.0087 | 0.138 ± 0.0054
13 | CCC1(c2ccc(N)cc2)CCC(=O)NC1=O (stereo not drawn) [Glutethimide, para-amino] | 0.24 ± 0.0099 | 0.393 ± 0.032 | 0.43 ± 0.03 |  |  |  | 0.402 ± 0.014 | 0.383 ± 0.033 |  |  |  |  | 
14 | O[C@@H]1CCCC[C@H]1N1CCC(c2ccccc2)CC1 [L(-)-vesamicol hydrochloride] | 0.216 ± 0.0031 | 0.294 ± 0.048 | 0.381 ± 0.016 |  |  |  | 0.414 ± 0.012 | 0.358 ± 0.0053 |  |  |  |  | 
15 | C=CCC1(CC(C)C)C(=O)NC(=O)NC1=O [Butalbital] | 0.2428 ± 0.002 | 0.407 ± 0.1 | 0.3 ± 0.074 | 0.218 ± 0.021 | 0.24 ± 0.015 |  | 0.395 ± 0.0067 | 0.37 ± 0.0073 |  |  |  |  | 
16 | O=[N+]([O-])O[C@@H]1CO[C@H]2[C@@H]1OC[C@@H]2O [Isosorbide mononitrate] | 0.24 ± 0.0084 | 0.255 ± 0.084 | 0.345 ± 0.017 |  |  |  | 0.4231 ± 0.0041 | 0.324 ± 0.012 | 0.292 ± 0.0083 | 0.261 ± 0.018 | 0.198 ± 0.035 | 0.209 ± 0.018 | 0.136 ± 0.0044
17 | CO[C@]12C[C@@H](COC(=O)c3cncc(Br)c3)CN(C)[C@@H]1Cc1cn(C)c3cccc2c13 [Nicergoline] | 0.174 ± 0.0043 | 0.221 ± 0.021 | 0.279 ± 0.056 |  |  |  | 0.416 ± 0.005 | 0.268 ± 0.015 |  |  |  |  | 
18 | C[N+]1(C)CCCC(OC(=O)C(O)(c2ccccc2)c2ccccc2)C1 (stereo not drawn) [Mepenzolate bromide] | 0.235 ± 0.006 | 0.307 ± 0.038 | 0.461 ± 0.02 |  |  |  | 0.405 ± 0.0053 | 0.345 ± 0.014 | 0.307 ± 0.016 | 0.258 ± 0.0015 | 0.203 ± 0.022 | 0.179 ± 0.0065 | 0.137 ± 0.0056
